Screening data (PubChem BioAssay)
Compounds with a hit are over-represented: about 13% of the library has one in this group of screens.
UCHL1 inh: blocks human UCHL1 ubiquitin-rhodamine cleavage. inhibition, % at 20 µM. 47,000 compounds, 0.2% hits. P09936. AID 1645859. purified UCHL1, Ub-rhodamine cleavage fluorescence
USP7 block: blocks human USP7 ubiquitin-rhodamine cleavage; Q93009; purified USP7, Ub-rhodamine cleavage fluorescence; inhibition, % at 20 µM; 47,000 compounds, 0.3% hits; AID 1645854
USP17 inh: blocks human USP17 ubiquitin-rhodamine cleavage. A8MUK1. purified USP17, Ub-rhodamine cleavage fluorescence, 3 h. inhibition, % at 50 µM. 47,000 compounds, 6.5% hits
USP8 inh: inhibitors of human USP8 deubiquitinase; AID 1645853; purified USP8, Ub-rhodamine cleavage fluorescence, 30 min; inhibition, % at 20 µM; P40818; 47,000 compounds, 4.2% hits
USP30 block: inhibitors of human USP30 deubiquitinase; Q70CQ3; purified USP30, Ub-rhodamine cleavage fluorescence; inhibition, % at 25 µM; 47,000 compounds, 5.3% hits; AID 1645860
USP10 inh: inhibitors of human USP10 deubiquitinase | 47,000 compounds, 1.1% hits | purified USP10, Ub-rhodamine fluorescence, 60 min | inhibition, % at 20 µM | AID 1645856
Target sequence (Q14694 whole entry, looked up): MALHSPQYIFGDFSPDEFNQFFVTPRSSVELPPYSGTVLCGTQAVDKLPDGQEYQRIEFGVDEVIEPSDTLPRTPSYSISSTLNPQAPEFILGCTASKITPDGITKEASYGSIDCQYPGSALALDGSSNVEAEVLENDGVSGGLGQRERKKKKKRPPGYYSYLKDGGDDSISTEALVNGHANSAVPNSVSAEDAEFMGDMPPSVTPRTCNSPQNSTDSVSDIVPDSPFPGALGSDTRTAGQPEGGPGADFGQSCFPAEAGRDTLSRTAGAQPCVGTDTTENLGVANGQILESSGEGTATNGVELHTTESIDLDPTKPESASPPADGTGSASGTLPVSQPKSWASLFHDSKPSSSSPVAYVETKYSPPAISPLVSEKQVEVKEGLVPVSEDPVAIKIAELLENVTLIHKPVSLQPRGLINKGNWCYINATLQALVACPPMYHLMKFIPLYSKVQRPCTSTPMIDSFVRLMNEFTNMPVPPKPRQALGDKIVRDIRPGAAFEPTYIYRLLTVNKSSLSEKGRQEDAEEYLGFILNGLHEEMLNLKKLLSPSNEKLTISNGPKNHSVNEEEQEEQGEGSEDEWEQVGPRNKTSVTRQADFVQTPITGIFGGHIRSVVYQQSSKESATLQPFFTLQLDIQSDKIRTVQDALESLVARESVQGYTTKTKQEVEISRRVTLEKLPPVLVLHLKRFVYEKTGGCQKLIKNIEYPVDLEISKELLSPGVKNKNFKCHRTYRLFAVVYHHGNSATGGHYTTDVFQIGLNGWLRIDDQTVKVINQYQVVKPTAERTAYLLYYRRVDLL
The depositor's hits bear a star; i = inactive; . = no result given. No stated cut-off is given here; in the data, active means inhibition above about 30%; inactive means the rest.

SMILES	UCHL1 inh	USP7 block	USP17 inh	USP8 inh	USP30 block	USP10 inh
O=C(Cn1cc(S(=O)(=O)Cc2ccc(Cl)cc2)c2ccccc21)N1CCCCCC1	4	-118	-3	-4	13	8
COc1ccc(CNC(=O)Nc2cccc3ccccc23)cc1	27	-26	92*	97*	38*	28
COc1ccccc1/C=C(/C(=O)N1CCN(Cc2ccc3c(c2)OCO3)CC1)c1ccccc1	8	8	15	11	42*	10
Cc1ccc2c(=O)c(C(=O)Nc3ccccc3)cn(CC(=O)NC3CCCCC3)c2n1	-1	7	56*	-1	9	1
O=C(C1CCC1)N1CC[C@@H]2CN(Cc3ccccc3)S(=O)(=O)[C@@H]2CC1	5	3	18	24	6	-4
O=C(Nc1cccc(F)c1)c1ccc(N2CCCCS2(=O)=O)cc1Cl	1	-11	22	23	0	2
Cc1ncc2c(n1)C1(CCN(Cc3ccc(OC(C)C)cc3)CC1)OCC2	-1	-4	-8	-3	-6	-1
COc1ccccc1C(=O)N1CCN(c2ccc(-c3nc(C)cs3)cn2)CC1	-1	-16	-18	-10	-15	0
CCc1nnc(-c2cc(S(=O)(=O)N3CCN(c4ccccn4)CC3)c[nH]2)o1	3	9	7	40*	17	23
O=C(CSc1nnc(Cc2ccccc2)o1)N1CCc2ccccc21	-5	-2	42*	2	11	3
O=C(Nc1ccccc1C(=O)N1CCOCC1)c1ccc([N+](=O)[O-])cc1	-4	-26	-28	-119	-12	1
O=C1CC(c2noc(-c3ccccn3)n2)CN1c1ccc(F)cc1 (configuration not stated)	0	-1	-8	0	4	1
CC(=O)c1cccc(-n2c(=O)c3c4c(sc3n(CC(=O)NCC3CCCO3)c2=O)CN(C(C)=O)CC4)c1 (configuration not stated)	-3	0	-1	0	-9	-4
CC(C)c1ccc(C(C(=O)NC2CCCCC2)N(C(=O)c2cnccn2)c2ccc3c(c2)OCO3)cc1 (configuration not stated)	-1	6	9	0	12	-2
CC(=O)Nc1ccc(S(=O)(=O)N2CCC(C(=O)NCCc3ccc(Cl)cc3)CC2)cc1	1	2	18	14	34*	-3
Cc1ccc(CNS(=O)(=O)c2cc(-c3noc(C)n3)ccc2C)cc1	2	7	-1	14	2	3
COc1cccc(/C=C/C(=O)Nc2ccc(C)c(Cl)c2)c1	6	-93	26	32*	40*	11
CC(C)(C)C1CCC2(CC1)N=C(N)Nc1nc3cc4c(cc3n12)OCCCO4 (configuration not stated)	1	6	1	18	15	4
COc1ccc(Sc2nc3ccccc3n3cnnc23)cc1	12	23	13	79*	15	7
N#Cc1ccsc1NS(=O)(=O)c1ccc(F)cc1	-151	-129	-157	-11	i	-4
CCN(CC(=O)Nc1cc(C)on1)c1cccc2ccccc12	1	0	88*	90*	27	5
COc1ccc(CCNC(=O)[C@H](C)NC(=O)N2CCn3c2nc2ccccc23)cc1OC	-1	2	20	1	30*	0
O=C(CCCc1c[nH]c2ccccc12)N1CCN(C(=O)c2ccc(Cl)cc2Cl)CC1	4	-3	3	6	7	1
CC(C)CN1Cc2c(C(=O)N3CC=CC3)ncn2-c2ccccc2S1(=O)=O	-1	-10	-6	-4	-4	0
COc1cccc(F)c1-c1nc(C)c(C(=O)NCc2ccccc2)s1	4	-3	0	-39	3	-2
SMILES	UCHL1 inh	USP7 block	USP17 inh	USP8 inh	USP30 block	USP10 inh
O=C1C(=O)N(c2nc3ccc(F)cc3s2)C(c2ccc(F)cc2)/C1=C(\O)c1ccc(F)cc1 (configuration not stated)	2	15	-80	-40	-110	61*
CN(C)c1ccc(S(=O)(=O)N2C[C@@H]3c4nccn4-c4ccccc4[C@@H]3C2)cc1	-8	-12	.	-2	-26	-4
O=C(NC1CC1)c1cc(=O)[nH]c2ccccc12	-2	-1	0	0	-3	1
N#Cc1cccc(CN2CC[C@H](c3nnc(-c4cccnc4)o3)C2)c1	3	-1	1	54*	6	2
CN1CCCN(C(=O)c2cc(-c3ccn(-c4ccccc4)n3)n3ccccc23)CC1	-2	-18	-60	-101	-283	-3
COc1ccc2cc3c(nc2c1)OC(=O)N(Cc1ccccc1)C3	2	7	29	32*	39*	5
COc1cccc(Cn2nc3n(C(C)C)c(=O)c4ccc(C(=O)NCC(C)C)cc4n3c2=O)c1	1	.	33*	0	23	1
COC(=O)c1cc2c(ccn2C)n1CC(=O)N(C1CCCCC1)C1CCCCC1	-7	0	-29	49*	-301	-5
CCc1nc(SCC(=O)Nc2cc(OC)ccc2OC)c2oc3ccccc3c2n1	8	11	16	29	13	9
Cc1ccc(NC(=O)c2cc(=O)n(C)c3c2c(=O)n(C)c(=O)n3C)c(C)c1	5	7	21	11	61*	-1
CC1=C(c2ccccc2)S(=O)(=O)N(CC(=O)Nc2ccc(F)cc2C)C1=O	3	8	1	11	15	-3
O=C(CCC(=O)N(c1ccccc1)c1ccccc1)Nc1cccc(C(F)(F)F)c1	9	1	18	-32	34*	10
CCOC(=O)Cn1c(-c2ccc(Cl)cc2)ccc(C#N)c1=O	2	7	14	31*	30*	6
O=C(Nc1ccc(F)c(Cl)c1)c1ccc(N2CCCCS2(=O)=O)cc1Cl	2	-120	3	0	0	7
CN(C)c1cnc(-n2cc(NC(=O)c3ccc(F)cc3)cn2)nc1	-6	0	4	-24	-129	-7
O=C(Cn1cccc1-c1nnc(C2CCC2)o1)Nc1ccc(F)cc1	-2	-26	-60	-9	-167	-5
O=C(c1cccc(=O)[nH]1)N1C[C@@H](O)[C@H](N2CCC(F)(F)CC2)C1	-2	1	-5	-3	-3	-1
CCOC(=O)c1cnc2c(F)ccc(F)c2c1Sc1ccc(Cl)cc1	-8	14	6	3	-6	-6
Clc1ccc(-c2noc(-c3cnccn3)n2)cc1	0	2	22	26	31*	2
CCc1cccc(NC(=O)Cc2nnc(-c3cnccn3)o2)c1	-1	1	14	19	2	0
